# In PubChem BioAssay (EPA / NIEHS):
# “And” between values parts separate entries of the source, which are not always exact repeats. Identical values can stand only once. Records with an inconclusive call do not appear. Some compounds were tested as several samples or in several runs, with calls that do not always agree. The source made the active and inactive calls. The calls were made as follows, unless noted: active = hit-call score of the fitted dose curve at least 0.9, where 1 is the maximum; inactive = score below 0.9.
# Tests used:
# [1] = UKN2_HCS_IMR90_cell_viability: Viability Assessment in the University of Konstanz (UKN) Leist Lab Neural Crest Cell Migration Assay in human induced IMR90 Pluripotent Stem Cells (UKN2) (AID 2284233);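 also: viability of neural crest cells differentiated from IMR90 iPSC measured by calcein-AM fluorescence imaging; cells exposed to compound for 24 h after a 24 h migration phase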
# Outline: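 Neural crest cells derived from IMR90 iPSC migrate into a stopper-free zone for 24 h in EGF/FGF medium, then are exposed to compound for 24 h. Viability assessed by calcein-AM and Hoechst staining with high-content imaging, fitted bidirectionally versus DMSO.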
# [2] = CCTE_Mundy_HCI_Cortical_NOG_NeuronCount: CCTE's Neurite Outgrowth Assay in rat cortical cells for Neuron Count, Mundy Lab (AID 2284236; active = hit-call score of the fitted dose curve at least 0.9, where 1 is the maximum;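 also: neurons counted by imaging betaIII-tubulin and Hoechst stained cortical cells; cells exposed to compound for about 48 hours before fixation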)
# Outline: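 Read-out: neuron number by high-content imaging of betaIII-tubulin (Alexa Fluor-488) and Hoechst-labelled rat primary cortical cells.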
# [3] = CCTE_Mundy_HCI_Cortical_NOG_BPCount: CCTE's Neurite Outgrowth Assay in rat cortical cells for Branch Point Count, Mundy Lab (AID 2284237);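 as to AC50: branch points counted about two days after chemical exposure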
# Outline: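 Measured 50.33 h after dosing, this morphology endpoint uses rat primary cortical cultures labelled for betaIII-tubulin. Branch points are quantified by high-content imaging, with DMSO as negative control and baseline.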
# [4] = CCTE_Mundy_HCI_hNP1_CellTiter: CCTE's Cell Titer-Glo 2 Assay in human neuroprogenitor cells for Viability, Mundy Lab (AID 2284241; active = hit-call score of the fitted dose curve at least 0.9, where 1 is the maximum;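 as to AC50: a hit is a drop in ATP luminescence versus DMSO meaning reduced viability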)
# Outline: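 Viability read as luminescent ATP content (CellTiter-Glo, 30 min room temperature) twenty-four hours after dosing, relative to DMSO. Cells: WA09-derived hNP1 neuroprogenitors on poly-L-ornithine/laminin, plated 40 to 44 hours before chemical.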
# [5] = CCTE_Mundy_HCI_Cortical_Synap_Neur_Matur_NeuronCount: CCTE's Synaptogenesis and Neurite Maturation Assay in rat cortical cells for Neuron Count, Mundy Lab (AID 2284242; active = hit-call score of the fitted dose curve at least 0.9, where 1 is the maximum;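 as to AC50: hits reduce neuron count versus DMSO baseline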)
# Outline: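 Rat primary cortical cells, AraC added at DIV 5, dosed with media change from DIV 7 to DIV 12. Fixed, Hoechst-stained and immunolabelled for MAP2 and synaptophysin; neuron number counted by high-content imaging, loss fitted versus DMSO.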
# [6] = TAMU_PeakParms_SingleDonor1434_QT: Texas A&M University (TAMU) 1.5-hr Human Induced Pluripotent Stem Cell (iPSC)-derived Cardiomyocytes Calcium (Ca+2) Flux Assay for Cardiotoxicity: QT (decay-rise ratio) (AID 2284235; active = hit-call score of the fitted dose curve at least 0.9, where 1 is the maximum)
# Outline: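 iPSC-derived cardiomyocytes (single donor 1434) dosed at 0.2, 1, 10, 100 uM final in 0.5% DMSO, 90 min at 37C. Ca2+ flux fluorescence decay/rise ratio; EC05 (5% increase versus DMSO) as POD, excluding beat-arrest and severe-notch data.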
# [7] = read-out: Secreted IgG (sIgG), gene 3500; experiment: BSK_BT_sIgG: BioMAP Diversity Plus: BT Assay for Secreted IgG (sIgG) Biomarker Activity (AID 2284226); details: primary human B cells with PBMC
# Outline: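 Human B cell plus PBMC co-culture; secreted IgG measured by ELISA 24 h after chemical dosing. Response fitted in positive direction relative to DMSO baseline.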
# [8] = BSK_BT_Bcell_Proliferation: Viability Assessment in the BioMAP Diversity Plus: BT Assay for B cell Proliferation (AID 2284227); details: primary human B cells with PBMC
# Outline: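 Read-out is absorbance at 560 nm from sulforhodamine B staining of total protein, reflecting relative cell numbers in a human B cell and PBMC co-culture after 72 h of chemical exposure. Values were referenced to DMSO.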
# [9] = read-out: Interleukin 6 (IL6), IL6 (gene 3569); experiment: BSK_BT_xIL6: BioMAP Diversity Plus: BT Assay for Interleukin 6 (IL6) Biomarker Activity (AID 2284228); details: primary human B cells with PBMC
# Outline: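 Human B cell/PBMC co-culture; secreted IL-6 quantified by Luminex xMAP 24 h after chemical dosing, fitted relative to DMSO. Parallel PBMC viability by Alamar Blue after 1 h pretreatment, 20 ng/mL SEB and TSST-1, 90 h incubation.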
# [10] = read-out: Tumor necrosis factor (Homo sapiens) (UniProt P01375); experiment: BSK_BT_xTNFa: BioMAP Diversity Plus: BT Assay for Tumor necrosis factor alpha (TNF-alpha) Biomarker Activity (AID 2284230); details: primary human B cells with PBMC
# Outline: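 Human primary co-culture of B cells and peripheral blood mononuclear cells; TNF-alpha in supernatant, 24 h post-dose, Luminex multiplex; DMSO = baseline.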
# [11] = read-out: Vascular cell adhesion molecule 1 (VCAM1), VCAM1 (gene 7412); experiment: BSK_MyoF_VCAM1: BioMAP Diversity Plus: MyoF Assay for Vascular cell adhesion molecule 1 (VCAM1) Biomarker Activity (AID 2284231); details: primary human lung fibroblasts
# Outline: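 Primary human lung fibroblasts (BioMAP MyoF system) dosed with chemical, VCAM-1 measured by ELISA 24 hours later. Fitted in the positive direction against DMSO; parallel SRB staining assessed cytotoxicity.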
# [12] = read-out: Collagen I, COL1A1 (gene 1277); experiment: BSK_MyoF_CollagenI: BioMAP Diversity Plus: MyoF Assay for Collagen I Biomarker Activity (AID 2284238); details: primary human lung fibroblasts
# Outline: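 Primary human lung fibroblasts (MyoF system) treated 24 h; Collagen I quantified by ELISA and fitted in positive direction against DMSO. Parallel SRB total-protein staining assessed overt cytotoxicity.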
# [13] = read-out: Collagen III, COL3A1 (gene 1281); experiment: BSK_MyoF_CollagenIII: BioMAP Diversity Plus: MyoF Assay for Collagen III Biomarker Activity (AID 2284239); details: primary human lung fibroblasts
# Outline: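 Primary human lung fibroblasts (BioMAP MyoF system) exposed 24 h. Collagen III measured by ELISA; positive-direction fit relative to DMSO.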
# [14] = read-out: Interleukin 17F (IL17F), IL17F (gene 112744); experiment: BSK_BT_xIL17F: BioMAP Diversity Plus: BT Assay for Interleukin 17F (IL17F) Biomarker Activity (AID 2284243); details: primary human B cells with PBMC
# Outline: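 Human PBMC co-cultured with B cells, compound exposure 24 h; secreted IL-17F quantified by Luminex xMAP, referenced to DMSO control. PBMC viability measured in parallel by Alamar Blue reduction.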
# [15] = read-out: Actin alpha 1 (ACTA1), ACTA1 (gene 58); experiment: BSK_MyoF_ACTA1: BioMAP Diversity Plus: MyoF Assay for Actin alpha 1 (ACTA1) Biomarker Activity (AID 2284244); details: primary human lung fibroblasts
# Outline: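 Human lung fibroblast (MyoF system) cultures dosed with test chemical; alpha-SMA measured by ELISA 24 h after dosing, normalized to DMSO control. Cytotoxicity tracked in parallel cultures by SRB total-protein staining.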
# [16] = read-out: Interleukin 2 (IL2), IL2 (gene 3558); experiment: BSK_BT_xIL2: BioMAP Diversity Plus: BT Assay for Interleukin 2 (IL2) Biomarker Activity (AID 2284245); details: primary human B cells with PBMC
# Outline: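 Human B cell plus PBMC co-culture, 24 h after chemical dosing; secreted IL-2 quantified by Luminex xMAP multiplex, fitted for signal gain against DMSO baseline.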
# [17] = read-out: Basic fibroblast growth factor (bFGF), FGF2 (gene 2247); experiment: BSK_MyoF_bFGF: BioMAP Diversity Plus: MyoF Assay for Basic fibroblast growth factor (bFGF) Biomarker Activity (AID 2284246); details: primary human lung fibroblasts
# Outline: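 Human lung fibroblast cultures were dosed and measured 24 h later in 96-well format. bFGF biomarker levels quantified by ELISA, with activity fitted in the positive direction against DMSO.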
# [18] = read-out: Collagen IV, COL4A1 (gene 1282); experiment: BSK_MyoF_CollagenIV: BioMAP Diversity Plus: MyoF Assay for Collagen IV Biomarker Activity (AID 2284247); details: primary human lung fibroblasts
# Outline: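 Primary human lung fibroblasts (MyoF system) dosed 24 h; Collagen IV measured by ELISA. Activity fitted in positive direction against DMSO; cytotoxicity tracked by SRB total-protein staining in parallel cultures.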
# [19] = read-out: Monokine induced gamma interferon (MIG), CXCL9 (gene 4283); experiment: BSK_KF3CT_MIG: BioMAP Diversity Plus: KF3CT Assay for Monokine induced gamma interferon (MIG) Biomarker Activity (AID 2284248); details: primary human keratinocytes with fibroblasts
# Outline: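 Human keratinocyte–foreskin fibroblast co-culture; MIG measured by ELISA 24 h after chemical dosing, fitted upward versus DMSO. Cytotoxicity was assessed in parallel cultures by SRB total-protein staining read at 560 nm.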
# [20] = TAMU_HCS_1.5hr_SingleDonor1434_Cytotoxicity: Cytotoxicity Assessment using High-content Screening (HCS) Fluorescent Imaging for the Texas A&M University (TAMU) 1.5-hr Human Induced Pluripotent Stem Cell (iPSC)-derived Cardiotoxicity Assay (AID 2284234; active = hit-call score of the fitted dose curve at least 0.9, where 1 is the maximum)
# Outline: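 Human iPSC-derived cardiomyocytes dosed at 0.2, 1, 10, 100 uM final (0.5% DMSO) for 90 min at 37 C. Hoechst 33342-stained nuclei counted by 10x high-content imaging; POD is EC10, a 10% drop in total cell count versus DMSO.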
# Chain of Tumor necrosis factor (Homo sapiens) (P01375 whole entry, looked up): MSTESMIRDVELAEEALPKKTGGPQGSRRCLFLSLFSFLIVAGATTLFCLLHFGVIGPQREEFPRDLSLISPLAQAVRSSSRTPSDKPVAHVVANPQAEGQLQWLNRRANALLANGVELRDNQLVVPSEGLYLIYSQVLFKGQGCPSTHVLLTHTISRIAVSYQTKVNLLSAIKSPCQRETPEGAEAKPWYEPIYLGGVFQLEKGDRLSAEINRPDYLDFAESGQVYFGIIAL
compound,measurement,setting,value
CO/C=C(/C(=O)OC)c1ccccc1COc1cccc(C(F)(F)F)n1,AC50,[1],50 µM (active)
same,AC50,[2],2.81 µM (active)
same,AC50,[3],1.28 µM (active)
same,AC50,[4],81.5 µM (active)
same,AC50,[5],0.935 µM (active)
C=CC(N)=O,outcome,[6],inactive
same,outcome,[3],inactive
same,outcome,[4],inactive
same,outcome,[5],inactive
O=C(O)C(F)(F)C(F)(F)C(F)(F)C(F)(F)C(F)(F)F,outcome,[7],inactive
same,outcome,[8],inactive
same,outcome,[9],inactive
same,outcome,[10],inactive
same,outcome,[11],inactive
same,outcome,[12],inactive
same,outcome,[13],inactive
same,outcome,[14],inactive
same,outcome,[15],inactive
same,outcome,[16],inactive
same,outcome,[17],inactive
same,outcome,[18],inactive
same,outcome,[19],inactive
O=C(O)C(F)(F)C(F)(F)C(F)(F)C(F)(F)C(F)(F)C(F)(F)C(F)(F)C(F)(F)C(F)(F)F,outcome,[7],inactive
same,AC50,[8],20.4 µM (active)
same,outcome,[8],inactive
same,outcome,[9],inactive
same,outcome,[10],inactive
same,AC50,[11],48.6 µM (active) and 44.7 µM (active)
same,AC50,[12],15.8 µM (active) and 18.9 µM (active)
same,AC50,[13],26.2 µM (active) and 19.1 µM (active)
same,outcome,[4],inactive
same,outcome,[14],inactive
same,AC50,[15],45.3 µM (active) and 23.6 µM (active)
same,outcome,[16],inactive
same,AC50,[17],56.9 µM (active) and 55.4 µM (active)
same,AC50,[18],7.07 µM (active) and 7.44 µM (active)
same,AC50,[19],50.1 µM (active) and 45.2 µM (active)
CCOP(=S)(OCC)SCSC(C)(C)C,outcome,[1],inactive
same,AC50,[2],68.1 µM (active)
same,outcome,[4],inactive
same,AC50,[5],9.92 µM (active) and 25.5 µM (active)
Oc1c(Cl)c(Cl)c(Cl)c(Cl)c1Cl,AC50,[7],27 µM (active)
same,outcome,[8],inactive
same,outcome,[9],inactive
same,outcome,[10],inactive
same,AC50,[11],2.41 µM (active)
same,AC50,[12],2.58 µM (active)
same,AC50,[13],4.07 µM (active)
same,outcome,[14],inactive
same,AC50,[15],10.3 µM (active)
same,outcome,[16],inactive
same,AC50,[17],33.5 µM (active)
same,AC50,[18],30.6 µM (active)
ClC1=C(Cl)[C@]2(Cl)[C@@H]3[C@@H]4C[C@@H]([C@H]5O[C@@H]45)[C@@H]3[C@@]1(Cl)C2(Cl)Cl,outcome,[20],inactive
same,outcome,[6],inactive
same,AC50,[2],21.7 µM (active)
same,AC50,[5],25 µM (active)
ClC1=C(Cl)[C@]2(Cl)[C@@H]3[C@@H](Cl)[C@H]4O[C@H]4[C@@H]3C1(Cl)C2(Cl)Cl,AC50,[2],34.2 µM (active)
same,AC50,[3],9.79 µM (active)
same,AC50,[4],35.9 µM (active)
same,AC50,[5],7.22 µM (active)
COc1ccc(O)c(C(C)(C)C)c1,outcome,[3],inactive
same,outcome,[4],inactive
same,outcome,[5],inactive
same,outcome,[19],inactive
